The values below come from PubChem BioAssay (NCATS).

Records with an inconclusive call do not appear. Calls of active or inactive are those of the source. Unless noted, calls follow the shape of the dose curve; as a rule, active = well fitted curve in either direction with a large enough effect (not every such curve was filed as active); inconclusive = small, poorly fitted or top-dose-only effect, or another doubt; inactive = flat fitted curve, though single readings scatter. Some results are limits rather than exact numbers.

Test [1] is described as follows: AP1 Signaling Pathway (AID 357).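 Also: ME-180 reporter cells stimulated with EGF at its EC50 level; % is scaled to controls: 0 for no effect and ±100 for the full control effect.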 In a few lines: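 Titration-series screen for positive or negative modulators of EC50 EGF-induced signaling in ME-180 cells carrying an AP-1-driven beta-lactamase reporter. After 5 hours at 37 degrees Celsius, CCF4 460nm/530nm emission ratio gave %Activity; AC50 values derived.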
In test [2] the target is Cytochrome P450 1A2 (Homo sapiens) (UniProt P05177). In words: p450-cyp1a2 (AID 410; calls by dose curve; also: potency is read from the fitted curve at half-maximal effect;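 as to activity change, negative = inhibition: -100% = full effect of reference inhibitor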). In a few lines:
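Human CYP1A2 (20nM) demethylated Luciferin-ME at its Km (100uM) in 100mM KPO4. After 10 min compound preincubation, NADPH regeneration ran the reaction 60 min at room temperature. Luciferin was read by luminescence, normalized to 57 uM furafylline.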

Test [3] is described as follows: NFAT Signaling Pathway (AID 444).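 Also: carbachol stimulus at about its EC50 of 1 µM final; % is scaled to controls: 0 for no effect and ±100 for the full control effect.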 Conditions: Jurkat NFAT-bla M1, carbachol, beta-lactamase ratio, 5 h; at 17.2 µM (top of the series) unless noted. In a few lines:
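Jurkat cells with NFAT-driven β-lactamase reporter and co-expressed M1 receptor, stimulated with carbachol (final 1 uM, ~EC50), compound titration, 5 h at 37 °C. CCF4 loaded 1 h at RT; 460/530 nm ratio gave %activity and AC50.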

Test [4] can be described thus: Stat Signaling Pathway (AID 446).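 Also: ME-180 cervical cancer cells given 40 pM IL-6 alongside compound; SIE-controlled beta-lactamase reporter measured as 460/530 nm FRET emission ratio; % is scaled to controls: 0 for no effect and ±100 for the full control effect.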 In a few lines:
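ME-180 SIE-bla cells; overnight plating; cpd + IL-6 40 pM, 5 h, 37 C; LiveBLAzer 2.5 h RT; 460/530 nm emission ratio. Normalized to 300 pM IL-6 and 125 nM JAK inhibitor controls.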

Test [5] concerns the target Glucocorticoid receptor (Homo sapiens) (UniProt P04150). In words: GR-GFP Redistribution (AID 450;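 active = compounds whose dose series gives a full or clear partial fitted curve of increased nuclear translocation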; also: potency is read from the fitted curve at half-maximal effect). The conditions noted are these: U2OS GR-GFP nuclear translocation, laser cytometry, 2 h.
The target is the same in test [6]. As to the kind of experiment: GR-EFC Redistribution (AID 451; calls by dose curve; also: potency is read from the fitted curve at half-maximal effect). Conditions: CHO-K1 GR-EFC translocation, beta-gal luminescence, 2 h. The procedure, abridged: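 CHO-K1 cells expressing nuclear EA and GR-ED fragments of b-gal; compounds titrated up to 46 uM final, 2 h at 37 C. GR nuclear translocation read as complemented b-gal luminescence after 1 h RT detection.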

Test [7] addresses Mitogen-activated protein kinase 10 (Mus musculus) (UniProt Q61831). In words: JNK3 AlphaScreen Assay (AID 530).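 Also: kinase came from lysate of stimulated human HepG2 cells; signal reports phosphorylation of biotinylated GST-cJun 1-79 at Ser73 with 10 µM ATP; % is scaled to controls: 0 for no effect and ±100 for the full control effect.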 In a few lines: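 qHTS format: compounds tested as titrations against IL-1beta/TNF-alpha-activated HepG2 lysate JNK3 with biotin-GST-cJun substrate and 10 uM ATP at room temperature. Loss of anti-phospho-cJun AlphaScreen signal indicates inhibition.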
The target of test [8] is 3',5'-cyclic-AMP phosphodiesterase 4B (Homo sapiens) (UniProt Q07343). In words: qHTS Assay for Inhibitors of PDE-IV (AID 607; active = well fitted activation curve with a large enough effect in the main read-out, with a control signal flat, not every such curve was filed as active; also: % of control where 0% means no effect). The procedure, abridged: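 ACTOne HEK293 cells carry a modified cAMP-gated CNG channel and express endogenous PDE4; plated 1000 cells/well, compounds up to 22.9 uM final. Membrane-potential dye fluorescence (ex 535/em 590) was read; parental cells received 10 uM forskolin + 100 uM RO 20-1724.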
Chain of 3',5'-cyclic-AMP phosphodiesterase 4B (Homo sapiens) (Q07343 whole entry, looked up): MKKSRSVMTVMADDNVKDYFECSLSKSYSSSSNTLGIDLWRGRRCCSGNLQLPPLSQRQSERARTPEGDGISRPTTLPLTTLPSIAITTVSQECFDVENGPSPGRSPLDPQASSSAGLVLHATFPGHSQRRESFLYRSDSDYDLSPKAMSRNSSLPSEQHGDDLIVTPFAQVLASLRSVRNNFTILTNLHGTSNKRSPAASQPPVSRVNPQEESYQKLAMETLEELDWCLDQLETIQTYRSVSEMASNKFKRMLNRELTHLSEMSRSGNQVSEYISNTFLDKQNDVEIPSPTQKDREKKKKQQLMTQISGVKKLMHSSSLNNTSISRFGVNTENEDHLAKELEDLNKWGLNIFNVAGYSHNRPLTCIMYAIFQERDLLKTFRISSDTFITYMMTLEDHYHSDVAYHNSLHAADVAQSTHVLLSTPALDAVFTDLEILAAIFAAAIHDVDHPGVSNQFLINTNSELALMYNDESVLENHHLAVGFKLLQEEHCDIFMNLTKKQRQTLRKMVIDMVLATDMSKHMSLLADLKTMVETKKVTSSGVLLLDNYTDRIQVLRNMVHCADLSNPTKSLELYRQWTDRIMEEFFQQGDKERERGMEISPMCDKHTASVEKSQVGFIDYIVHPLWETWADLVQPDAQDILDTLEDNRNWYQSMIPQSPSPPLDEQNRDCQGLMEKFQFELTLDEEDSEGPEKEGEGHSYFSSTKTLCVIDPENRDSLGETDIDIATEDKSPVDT

The nature of test [9]: qHTS Assay for Lipid Storage Modulators (AID 1519; calls by dose curve). Conditions: Drosophila S3 cells, BODIPY lipid droplet/cell ratio, laser cytometry, cells loaded with oleic acid; for activity change, negative = inhibition: at 25.7 µM (top of the series). In a few lines: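 Cells seeded at 5,000 per well were treated with compounds over a concentration series and loaded with oleic acid (400 uM, as added). Lipid droplet fluorescence (488 nm excitation, 500-530 nm channel) was read by laser-scanning cytometry and normalized to 20 uM Triacsin C.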
Background: In qHTS, concentration-response curves come from the screen itself.

Test [10] addresses Ubiquitin carboxyl-terminal hydrolase 1 (Homo sapiens) (UniProt O94782). As to the kind of experiment: Inhibitors of USP1/UAF1: Pilot qHTS (AID 504865; active = well fitted curve in the direction sought with a large enough effect; an effect the other way counts as inactive or inconclusive;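 also: rhodamine fluorescence freed from ubiquitin-rhodamine substrate followed over time; top concentration of the series differs between compounds; % is scaled to controls: 0 for no effect and ±100 for the full control effect; nearly all actives have a fitted effect of over 35% in size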). The procedure, abridged: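 Enzyme-free wells gave the negative control, while test wells held 1nM USP1/UAF1 preincubated with compound for 15 min at room temperature. Ub-Rho at 150nM final started the reaction, and fluorescence at 480/540 nm was recorded kinetically.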

For test [11], the target named is Luciferin 4-monooxygenase (Photinus pyralis) (UniProt P08659). In words: Biochemical firefly luciferase enzyme assay for NPC (AID 624030; active = well fitted curve in the direction sought with a large enough effect; an effect the other way counts as inactive or inconclusive; also: nearly all actives have a fitted effect of over 70% in size; also: potency is read from the fitted curve at half-maximal effect;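 as to activity change, negative = inhibition: purified P. pyralis luciferase at 10 nM with luciferin and ATP substrate; 0% = DMSO and -100% = full luciferase inhibition by PTC124 control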). The procedure, abridged: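 Purified P. pyralis luciferase at 10 nM in 50 mM Tris Acetate (final), luminescence read within 5 minutes of enzyme addition to compounds. Activity normalised to PTC124 versus DMSO; concentration-response curves classed by r2, magnitude and activity.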
Chain of Luciferin 4-monooxygenase (Photinus pyralis) (P08659 whole entry, looked up): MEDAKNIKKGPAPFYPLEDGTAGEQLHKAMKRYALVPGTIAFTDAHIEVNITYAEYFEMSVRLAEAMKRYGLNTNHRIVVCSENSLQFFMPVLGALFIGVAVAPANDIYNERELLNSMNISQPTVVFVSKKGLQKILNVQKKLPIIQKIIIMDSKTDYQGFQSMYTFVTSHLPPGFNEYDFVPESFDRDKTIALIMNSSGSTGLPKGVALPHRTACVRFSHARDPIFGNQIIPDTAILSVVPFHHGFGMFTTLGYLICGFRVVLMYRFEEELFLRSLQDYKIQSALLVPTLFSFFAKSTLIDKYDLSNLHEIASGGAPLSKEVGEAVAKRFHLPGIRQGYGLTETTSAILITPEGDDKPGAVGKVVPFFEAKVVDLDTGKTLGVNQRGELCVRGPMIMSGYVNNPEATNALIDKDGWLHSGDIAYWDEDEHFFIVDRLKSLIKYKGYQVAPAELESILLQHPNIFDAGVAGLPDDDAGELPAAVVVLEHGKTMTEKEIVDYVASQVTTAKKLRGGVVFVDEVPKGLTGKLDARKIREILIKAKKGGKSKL

A short description of test [12]: S16 Schwann cell viability assay (CellTiter-Glo assay) (AID 624031; active = well fitted curve in the direction sought with a large enough effect; an effect the other way counts as inactive or inconclusive;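 also: cellular ATP luminescence as a viability measure; plate controls were DMSO-treated cells for no effect and cell-free wells for full effect; nearly all actives have a fitted effect of over 70% in size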). The procedure, abridged:
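Native S16 rat Schwann cells, 500-750 cells/well in DMEM with 10% FBS, dosed with compound after overnight culture and incubated 24h at 37 degree Celsius/5% CO2. Viability by CellTiter-Glo luminescence; % activity normalized to no-cell wells and DMSO-treated cells.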
For orientation: In ATP-based viability assays light output follows the ATP content of the culture.

A short description of test [13]: qHTS profiling for inhibitors of Plasmodium falciparum proliferation (AID 504749; active = well fitted curve in the direction sought with a large enough effect; an effect the other way counts as inactive or inconclusive; also: potency is read from the fitted curve at half-maximal effect;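 as to activity, negative = inhibition: 0% = DMSO vehicle and full inhibition = artemisinin control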; as to all read-outs here: nearly all actives have a fitted effect of over 60% in size). Conditions: P. falciparum in erythrocytes, SYBR Green DNA, 72 h; for activity, negative = inhibition: at 12.8 µM (top of the series). The procedure, abridged: (§1)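 Readout was DNA-dye fluorescence from lysed cultures, ex 485/em 535 nm. Parasitized red cells had grown 72 h with compound; data scaled between 0.29 uM artemisinin and DMSO wells and corrected using vehicle-only plates.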

The subject of the next test is C2A. Described as above. Conditions: P. falciparum in erythrocytes, SYBR Green DNA, 72 h; series mostly up to 12.8 µM. The procedure, abridged:
as §1

The test system of another test is CP191. Described as above. The conditions noted are these: P. falciparum in erythrocytes, SYBR Green DNA, 72 h; series mostly up to 12.8 µM. In a few lines: as §1
For another test, the system named is CP256. Described as above. Conditions: P. falciparum in erythrocytes, SYBR Green DNA, 72 h; series mostly up to 12.8 µM. In a few lines:
as §1

The test system of a further test is CP262. The test is described as above. Conditions: P. falciparum in erythrocytes, SYBR Green DNA, 72 h; series mostly up to 12.8 µM. The procedure, abridged: as §1
The next test concerns CP268. Described as above. The conditions noted are these: P. falciparum in erythrocytes, SYBR Green DNA, 72 h; series mostly up to 12.8 µM. The procedure, abridged: as §1
The next test relates to JCK. Described as above. Conditions: P. falciparum in erythrocytes, SYBR Green DNA, 72 h; series mostly up to 12.8 µM. In a few lines:
as §1

The next test deals with SC27B. The description is as above. The conditions noted are these: P. falciparum in erythrocytes, SYBR Green DNA, 72 h; series mostly up to 12.8 µM. The procedure, abridged: as §1
Where [14] appears, read: measured here: cell count channel max response.
Setting [15] is: measured here: lipid channel max response.

Chain of Ubiquitin carboxyl-terminal hydrolase 1 (Homo sapiens) (O94782 whole entry, looked up): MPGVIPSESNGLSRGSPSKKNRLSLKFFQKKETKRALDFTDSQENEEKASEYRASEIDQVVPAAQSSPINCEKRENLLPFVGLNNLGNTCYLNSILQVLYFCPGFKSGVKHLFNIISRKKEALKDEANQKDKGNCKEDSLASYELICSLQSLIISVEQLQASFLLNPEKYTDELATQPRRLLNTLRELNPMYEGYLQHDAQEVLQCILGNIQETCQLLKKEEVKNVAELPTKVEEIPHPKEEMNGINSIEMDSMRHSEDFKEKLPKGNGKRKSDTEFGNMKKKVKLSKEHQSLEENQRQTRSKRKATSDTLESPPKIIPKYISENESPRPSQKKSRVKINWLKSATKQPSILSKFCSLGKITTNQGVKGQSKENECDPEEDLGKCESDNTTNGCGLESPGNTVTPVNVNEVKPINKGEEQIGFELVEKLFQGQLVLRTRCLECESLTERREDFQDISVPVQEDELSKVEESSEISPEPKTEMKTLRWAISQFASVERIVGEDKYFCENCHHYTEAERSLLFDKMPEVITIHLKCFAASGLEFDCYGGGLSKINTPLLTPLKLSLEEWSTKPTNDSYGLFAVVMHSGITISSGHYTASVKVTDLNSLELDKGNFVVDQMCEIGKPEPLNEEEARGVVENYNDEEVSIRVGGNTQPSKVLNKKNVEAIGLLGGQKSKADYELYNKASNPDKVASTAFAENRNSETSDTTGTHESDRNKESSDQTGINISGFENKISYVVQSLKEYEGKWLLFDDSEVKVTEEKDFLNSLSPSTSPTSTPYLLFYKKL
Chain of Cytochrome P450 1A2 (Homo sapiens) (P05177 whole entry, looked up): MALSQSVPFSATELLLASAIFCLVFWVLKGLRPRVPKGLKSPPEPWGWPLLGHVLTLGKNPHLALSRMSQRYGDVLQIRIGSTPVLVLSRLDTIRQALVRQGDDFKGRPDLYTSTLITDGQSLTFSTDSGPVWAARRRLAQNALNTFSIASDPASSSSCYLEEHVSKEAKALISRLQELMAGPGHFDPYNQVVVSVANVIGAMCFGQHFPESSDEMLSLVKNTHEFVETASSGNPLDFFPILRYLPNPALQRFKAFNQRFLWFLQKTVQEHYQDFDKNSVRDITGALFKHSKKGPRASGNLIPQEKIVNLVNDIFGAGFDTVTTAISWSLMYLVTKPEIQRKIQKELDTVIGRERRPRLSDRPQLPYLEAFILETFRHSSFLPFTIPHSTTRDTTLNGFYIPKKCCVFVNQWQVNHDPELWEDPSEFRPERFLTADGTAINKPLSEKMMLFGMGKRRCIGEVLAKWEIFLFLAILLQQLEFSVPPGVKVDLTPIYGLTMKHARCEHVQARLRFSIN
Chain of Glucocorticoid receptor (Homo sapiens) (P04150 whole entry, looked up, the tested form may be a part): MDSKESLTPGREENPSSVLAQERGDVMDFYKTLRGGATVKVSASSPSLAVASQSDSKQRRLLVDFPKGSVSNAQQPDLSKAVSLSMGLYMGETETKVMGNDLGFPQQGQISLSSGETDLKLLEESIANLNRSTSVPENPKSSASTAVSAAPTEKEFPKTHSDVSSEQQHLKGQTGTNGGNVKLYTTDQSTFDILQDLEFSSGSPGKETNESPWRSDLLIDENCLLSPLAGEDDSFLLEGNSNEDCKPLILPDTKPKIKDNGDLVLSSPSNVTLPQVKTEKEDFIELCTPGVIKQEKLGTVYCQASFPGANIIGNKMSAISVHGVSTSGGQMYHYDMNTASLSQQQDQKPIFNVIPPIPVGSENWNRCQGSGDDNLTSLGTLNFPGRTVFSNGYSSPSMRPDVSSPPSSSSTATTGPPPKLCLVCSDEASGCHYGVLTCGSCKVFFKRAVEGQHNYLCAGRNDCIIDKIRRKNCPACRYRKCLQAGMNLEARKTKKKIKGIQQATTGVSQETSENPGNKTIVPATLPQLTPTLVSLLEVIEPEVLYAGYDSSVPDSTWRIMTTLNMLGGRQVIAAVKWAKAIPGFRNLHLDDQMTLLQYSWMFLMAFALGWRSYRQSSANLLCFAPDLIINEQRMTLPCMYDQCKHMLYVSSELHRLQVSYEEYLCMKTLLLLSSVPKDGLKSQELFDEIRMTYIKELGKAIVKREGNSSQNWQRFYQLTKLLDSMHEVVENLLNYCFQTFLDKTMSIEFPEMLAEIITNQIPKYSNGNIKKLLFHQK

Turning to `C=CCSC[C@@H]1Nc2cc(Cl)c(S(N)(=O)=O)cc2S(=O)(=O)N1`, the call in test [1], in test [4] and in test [8] was inactive. Further, the Potency entry in test [2], in test [7] and in [10] was “inactive” each time. For the same compound, the activity change, negative = inhibition was -2.73% (inactive) in test [3] and -0.966% (inactive) in [9]. Moreover, the Potency in test [5] and in test [6] was > 20.6 µM (inactive) throughout. Besides, the figures for the max response in [9] (setting [14]) and in test [9] (setting [15]) were -24.3% and -22.1%, respectively.

For the compound `CO[C@H]1C=CO[C@]2(C)Oc3c(C)c(O)c4c(O)c(c5c(c4c3C2=O)NC2(CCN(CC(C)C)CC2)N=5)=NC(=O)C(C)=CC=C[C@@H](C)[C@@H](O)[C@@H](C)[C@@H](O)[C@@H](C)[C@@H](OC(C)=O)[C@@H]1C`, the outcome in test [1], in test [4] and in [8] was inactive. In addition, in test [2], the Potency result was “inactive”. Moreover, the activity change, negative = inhibition in test [3] is -15% (inactive); in [9] it was -0.285% (inactive). The Potency in [6] was > 20.6 µM (inactive). For the same compound, the max response in [9] (setting [14]) is -3.75%; in test [9] (setting [15]) it was -1.31%.

Take `C[C@@H](C(=O)O)c1ccc(C(=O)c2ccccc2)s1`: the call in [1], in [4], in test [8] and in test [12] was inactive. Further, the Potency in test [2] is 0.251 µM (active); in test [11], 4.89 µM (active). Besides, the values for the activity change, negative = inhibition in [3] and in test [9] were 4.12% (inactive) and -0.119% (inactive), respectively. The Potency entry (in [7]; in test [10]; in the test with C2A; in the test with CP191; with CP256; with CP262) was “inactive” in each case. Moreover, the Potency result with CP268, with JCK and with SC27B was “inactive” throughout. Besides, the max response came to 1.62% in test [9] (setting [14]) and 2.32% in test [9] (setting [15]). The activity, negative = inhibition in test [13] (parasite line A) is 5.2% (inactive); in test [13] (parasite line B), 16.9% (inactive).

In the case of `CN[C@]1(C)[C@H]2CC[C@@H](C2)C1(C)C`, the outcome in [1], in test [4] and in [8] was inactive. Further, the Potency entry in [2] and in test [7] was “inactive” throughout. Besides, the activity change, negative = inhibition was -19.7% (inactive) in test [3] and -3.7% (inactive) in test [9]. Moreover, the Potency in test [5] and in test [6] was > 20.6 µM (inactive) each time. Besides, the figures for the max response in test [9] (setting [14]) and in [9] (setting [15]) were -12.2% and -14.5%, respectively.

Turning to `COC(=O)C1=C(C)NC(C)=C(C(=O)OC(C)C)[C@H]1c1cccc2nonc12`, the result in test [1], in test [4], in test [8] and in test [12] was inactive. Moreover, the results for the Potency in test [2] and in test [6] were 12.6 µM (active) and > 20.6 µM (inactive), respectively. The activity change, negative = inhibition in test [3] was -22.3% (inactive); in test [9], -0.0066% (inactive). Besides, the Potency entry (in [7]; in [11]; with C2A; in the test with CP256; with JCK) was “inactive” throughout. Moreover, the max response in test [9] (setting [14]) was -21.2%; in test [9] (setting [15]), -22.3%.

Consider `C[C@@]12CC[C@@H]3c4ccc(O)cc4CC[C@H]3[C@H]1C[C@@H](O)[C@H]2O`, for which the call in [1], in test [4] and in [8] was inactive. For the same compound, the Potency result in [2], in [7] and in [10] was “inactive” each time. The activity change, negative = inhibition is -13% (inactive) in test [3] and -1.89% (inactive) in [9]. In addition, the Potency in [6] was > 20.6 µM (inactive). Also, the values for the max response in test [9] (setting [14]) and in test [9] (setting [15]) were -5.07% and -7.07%, respectively.

As to `CCC[C@@H]1O[C@@H]2C[C@@H]3[C@H]4CCC5=CC(=O)C=C[C@@]5(C)[C@H]4[C@H](O)C[C@@]3(C)[C@@]2(C(=O)CO)O1`, the compound was classed as inactive in test [1], in test [4] and in test [8]. Moreover, the Potency entry (in [2]; in [7]; in test [10]; in test [11]; in the test with CP262; in the test on CP268) was “inactive” throughout. The activity change, negative = inhibition is -1.55% (inactive) in test [3] and -3% (inactive) in test [9]. For the same compound, the max response was 4.44% in test [9] (setting [14]) and -2.78% in [9] (setting [15]). The Potency (in test [13] (parasite line A); in test [13] (parasite line B); with CP191; in the test on CP256) was 11.2 µM (active) each time.
